The text below walks through data of PubChem BioAssay (NCI).

This is part of a sample that, as a whole, favours compounds with a hit. Of some 83,000 tested, about 20% had one in any assay.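 Each cell line was grown in a 96-well plate and treated with one concentration of compound for 48 hours. Values below 10 were considered active.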 Values without a mark were called inactive. Activity calls are given as the source filed them.

The test system of this assay is HL-60(TB) leukemia. Put plainly: NCI-60 one-dose screen, 48 h (100 = growth as untreated, 0 = no growth, -100 = all killed). Particulars: 10 µM unless noted.
Take `Cc1ccc(-c2nc(C#N)c(S(=O)(=O)N3CCN(S(=O)(=O)c4ccccc4)CC3)o2)cc1`: the growth is -44.9% (active).

With `Cc1cc(C)nc(NS(=O)(=O)c2ccc(N/C(N)=N/c3nccc(-c4cccs4)n3)cc2)n1`, the growth was 1.77% (active). In the case of `O=C(NCCCCCCCCCC[P+](c1ccccc1)(c1ccccc1)c1ccccc1)c1ccc(-n2nc(-c3ccccc3O)nc2-c2ccccc2O)cc1` it was -29.8% (active). In the case of `COc1cc(-c2ccc3ncnc(N4CCc5ccc(Cl)cc54)c3c2)cnc1Cl` it was -8.13% (active).

On to `C#CCNC(=O)CCC(=O)OC[C@]12CC[C@@H](C(=C)C)[C@@H]1C1CC[C@@H]3[C@@]4(C)CCCNC(C)(C)[C@@H]4CC[C@@]3(C)[C@]1(C)CC2` (stereo not given in full), for which the growth is -39% (active). As for `O=C(COc1ccc(NC(=O)Nc2ccc(Cl)cc2)cc1)N/N=C/c1ccccc1`, the growth was 45.8%.

With `COc1ccc(-c2cc(C)nc3[nH]c(=O)sc23)cc1`, the growth was 75.6%. In the case of `COc1ccc2c3nc4cc(C)c(C)cc4nc3n(CCN(C)C)c2c1` it was -45.3% (active); in that of `O=c1c2ccccc2nc(COc2ccccc2)n1/N=C/c1ccc(N2CCOCC2)cc1`, 100%; in that of `C=CC[n+]1cccc2c3ccccc3ccc21`, 57.2%.

For `Cc1c(C(=O)NNC(=O)c2ccc(Cl)cc2)nnn1-c1ccc(Br)cc1`, the growth is 102%. The figure for `CC(=O)Nc1ccc(C(=O)NC(=S)Nc2ccc(S(N)(=O)=O)cc2)cc1` is 95.5%; for `CCN1C(=O)/C(=N\N=C(/C)c2ccc3c(c2)Nc2ccccc2S3)c2cc(Cl)ccc21` it is 75.2%; for `COc1ccc(-c2nc(-c3ccccc3)c(-c3ccccc3)n2-c2ccc(S(=O)(=O)Nc3ncccn3)cc2)cc1OC` it is 89%.

As for `COC(=O)c1cccc(Oc2ccc(NC(=O)Nc3cc(C(F)(F)F)ccc3F)cc2)c1`, the growth was 78%. In the case of `O=C(CSc1nc2ccccc2c(=O)[nH]1)NNC(=O)c1ccccc1Cl` it was 105%. `O=C(O)c1ccc(-c2ccc(/C=N/NC(=O)c3[nH]c4ccc(Br)cc4c3-c3ccccc3)s2)cc1`: the growth was -5.49% (active).

Turning to `O=C(N/C(=C1/OCCN1Cc1ccccc1)[P+](c1ccccc1)(c1ccccc1)c1ccccc1)c1ccccc1`, the growth was -13.1% (active).

Take `Cn1cc(-c2nc(N)nnc2-c2c[nH]c3ccccc23)c2cc(Br)cnc21`: the growth is 4.17% (active). The figure for `COc1ccc(-c2cc(C(=O)N=Nc3c(O)[nH]c4ccc(F)cc34)c3ccccc3n2)cc1` is 51.6%; for `CN1CCN(C(=O)Oc2cc3c(c4ccccc24)[C@H](CCl)CN3C(=O)c2cc3cc(OCCCN4CCC4)ccc3[nH]2)[C@@H]2CSSC[C@H]21` it is -25.8% (active); for `CN1C(=O)C2(C(C#N)=C(c3ccc(Cl)cc3)Nc3c2c(-c2ccccc2)nn3-c2ccccc2)c2ccccc21` (stereo not given) it is 50.3%.

In the case of `CC(=O)C1=C(C)NC(SCC(=O)Nc2ccc(S(=O)(=O)Nc3cc(C)on3)cc2)=NC1c1ccccc1` (stereo not given), the growth is 100%. In the case of `C=Cn1cc(C(=O)O)c(=O)c2cc(F)c(N3CCN(c4nccc(-c5nccs5)n4)CC3)cc21` it was -24.7% (active); in that of `Cc1ccc2nc(COc3ccc(C(=O)NNC(=O)Nc4ccc(Cl)c(C(F)(F)F)c4)cc3)[nH]c2c1`, 86.1%.

As to `CCOC(=O)C(Cc1ccccc1)N1C(=O)/C(=C/N2N=C(c3ccc(OC)cc3)CC2c2ccc3ccccc3c2)SC1=S` (stereo not given), the growth is -18.4% (active). Take `Cc1ccc2c(c1)/C(=C/C(=O)c1cc3ccccc3oc1=O)C(=O)N2`: the growth is 53%. For the compound `CN1C(=O)N(C)C2SC(N/N=C/c3ccc(F)cc3)=NC21` (stereo not given), the growth was -4.65% (active). For the compound `CC(=O)Nc1ccc(-c2cn(-c3cccc(C(=O)Nc4cc(CN5CCOCC5)cc(C(F)(F)F)c4)c3)nn2)cn1`, the growth is -54.3% (active). The figure for `CC(=O)c1ccc(Nc2nc(SC(C)C)nc(-c3ccccc3)c2C#N)cc1` is 93.6%; for `O=c1oc2ccccc2cc1-c1csc(N2N=C(c3ccccc3)CC2c2ccc(N3CCOCC3)cc2)n1` (stereo not given) it is 96.5%. The figure for `Nc1nnc(-c2c[nH]c3ncccc23)c(-c2c[nH]c3ccc(Br)cc23)n1` is 42%.

For the compound `COc1ccc(NC(=O)Cn2c(/C=C/c3ccc([N+](=O)[O-])cc3)nc3ccccc3c2=O)cc1`, the growth was 112%. In the case of `COc1cc(CNC(=O)[C@]23CCC(C)(C)CC2C2=CCC4[C@@]5(C)CCC(OC(C)=O)C(C)(C)C5CC[C@@]4(C)[C@]2(C)CC3)ccc1OCc1cn(-c2ccc(Cl)cc2Cl)nn1` (stereo not given in full) it was 105%; in that of `Cc1cc(=O)oc2cc(OCCCCOc3ccc(/C=C/C(=O)Nc4ccccc4[N+](=O)[O-])cc3)ccc12`, 101%. In the case of `S=C(Nc1ccc(OCc2nc3ccc(Cl)cc3[nH]2)cc1)NC1CCCCC1` it was -37.1% (active); in that of `O=C(NN1C(=O)/C(=C/C=C/c2ccc([N+](=O)[O-])o2)SC1=S)c1ccc([N+](=O)[O-])cc1`, -7.3% (active).

For the compound `N#Cc1ccc(-c2nn(-c3ccc(C(=O)O)cc3)cc2CNc2ccc(Cl)cc2)cc1`, the growth is 87.8%.

As to `CNc1nc2ccccc2n2c(-c3ccc(O)c(O)c3)cnc12`, the growth is -19.6% (active). With `O=C(N/N=C/c1ccc(B(O)O)s1)c1[nH]c2ccc(Br)cc2c1-c1ccccc1`, the growth is -18.2% (active).
